# VHR inh abs = inhibitors of human VHR1 phosphatase (DUSP3); P51452; recombinant VHR phosphatase, pNPP absorbance; inhibition, % at 13.3 µM; hit rate 0.52% among 290,000; in the data active means inhibition above about 50%
# Target sequence (P51452 whole entry, looked up): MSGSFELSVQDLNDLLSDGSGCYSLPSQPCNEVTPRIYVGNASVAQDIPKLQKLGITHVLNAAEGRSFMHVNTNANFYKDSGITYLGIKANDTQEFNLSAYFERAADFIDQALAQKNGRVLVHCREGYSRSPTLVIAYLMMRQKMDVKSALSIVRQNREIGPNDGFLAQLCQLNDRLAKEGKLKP
# BoNT-F LC inh = inhibitors of Botulinum neurotoxin F light chain protease | inhibition, % at 10 µM | Multiplex microsphere protease cleavage assay, flow cytometry | hit rate 0.22% among 360,000; in the data active means inhibition above about 35%, passing the limit was not always enough; inconclusive means no clear call, values can overlap the other calls; further: plate controls were buffer without enzyme for full effect and enzyme alone for no effect
# SARS 3CLpro inh = SARS-CoV 3CLpro protease inhibition | inhibition, % at 6 µM | recombinant SARS-CoV 3CLpro, quenched FRET peptide cleavage | hit rate 0.14% among 290,000; in the data active means inhibition above about 12%
# Bead autofluor = counter-screen for toxin protease inhibitors: compound fluorescence; compound autofluorescence counterscreen, microsphere flow cytometry; active compounds read high; AID 624483; hit rate 3.1% among 360,000; fluorescence intensity (concentration not given with the values); in the data active means fluorescence intensity above about 16000; inconclusive means no clear call, values can overlap the other calls
# BoNT-A LC inh2 = BoNT A light chain protease inhibition; multiplex microsphere protease substrate cleavage, flow cytometry; inhibition, % at 10 µM; hit rate 0.17% among 360,000; further: plate controls were buffer without enzyme for full effect and enzyme alone for no effect
# Anthrax LF prot = inhibitors of Bacillus anthracis lethal factor protease; hit rate 0.12% among 360,000; inhibition, % at 10 µM; multiplex microsphere protease cleavage assay, LF; further: plate controls were buffer without enzyme for full effect and enzyme alone for no effect
# Numbers without * were called inactive; ? = inconclusive; . = not tested or not shown. An excerpt weighted towards active compounds, which were near 3.9% of everything screened. Unless noted, no stated cut-off is given here; in the data, active means inhibition above about 30%; inconclusive means no clear call, values can overlap the other calls; inactive means below that.
SMILES,VHR inh abs,BoNT-F LC inh,SARS 3CLpro inh,Bead autofluor,BoNT-A LC inh2,Anthrax LF prot
COc1ccc(N2CCN(C(=O)CSc3nnc4n3C(C)(C)Cc3ccccc3-4)CC2)cc1,1,1,-4,22079*,2,-2
CC1=C([N+](=O)[O-])C(c2ccc(Cl)cc2)NC(=O)N1 (stereo not given),59*,5,-5,4123,0,-12
O=C(NC1CCCCC1)c1noc2c1CCCCC2,3,1,3,22953*,2,1
O=Cc1cn(-c2ccc(F)cc2)c2ccccc12,-8,-14,0,2584,0,0
CC(=O)C1CCC2C3CC(C)C4(O)CC(=O)CCC4(C)C3C(O)CC12C (stereo not given),.,-5,.,2877,0,-5
CC(C)N(CCNS(=O)(=O)c1ccc(Cl)cc1)C(C)C,7,5,-3,9328,0,7
Cc1cc(OCC(=O)NCC2CCC(C(=O)O)CC2)c2c(C)c(C)c(=O)oc2c1 (stereo not given),5,1,0,5712,0,0
COc1ccc(S(=O)(=O)NCC2CCCO2)cc1NC(=O)c1ccccc1F (stereo not given),21,2,1,5281,0,0
c1ccc(OCc2nn3c(-c4ccncc4)nnc3s2)cc1,11,-5,-1,21442*,-4,-1
O=C(NNC(=O)c1ccccc1-n1cccc1)c1cccnc1,.,-7,.,2946,0,-1
NC(=Nc1ccc(Br)cc1)c1ccccc1,51*,?,6,4134,-3,3
Cc1sc2cc3c(c(C(=O)c4ccccc4)[n+]2c1C)-c1cccc2cccc-3c12,12,.,-14,.,.,.
COc1cc(Br)cc2cc(C(=O)N3CCN(c4ccccn4)CC3)c(=O)oc12,4,-1,2,23664*,-1,0
COC(=O)[C@H](CC(C)C)NC(=O)Nc1ccccc1F,13,?,-1,4574,?,-12
CCOC(=O)N1CCN(C(=O)CSCc2ccccc2Cl)CC1,33,7,-3,2283,0,-2
COCc1cc(C)nc2sc(C(=O)NN)c(-n3cccc3)c12,15,1,4,3924,-1,-6
CC1=C(C/C=C(\C)CCC[C@H](C)CCC[C@H](C)CCCC(C)C)C(=O)c2ccccc2C1=O,.,0,.,5290,0,-14
Cc1ccc2nc(CSc3nnc(-c4ccco4)n3-c3ccccc3)cc(=O)n2c1,.,1,0,22931*,0,-1
CC1=CCC2C(=O)N(c3ccc4ccccc4n3)C(=O)C2C1 (stereo not given),-23,-7,-2,2857,1,2
COc1ccc(NC(=O)C(=O)c2cn(CC(=O)N3CCOCC3)c3ccccc23)cc1OC,27,2,-8,4556,0,-2
CCN(CC(=O)Nc1ccc(OC)cc1)CC(=O)Nc1cccc(S(=O)(=O)N2CCOCC2)c1,.,0,.,3802,0,3
COC(=O)C1=C(C)NC(=O)NC1c1ccc(OC)c(OC)c1 (stereo not given),.,-6,.,2877,0,2
C(=N\n1cnnc1)/c1cccn1-c1ccccc1,8,-4,2,16775*,-2,-2
CCc1ccc(NC2=NC(C(=O)NC3CCCCC3)CC(=O)N2)cc1 (stereo not given),8,6,-8,20212*,?,-8
Cc1ccc([C@H]2C[C@H](O)[C@@H](n3cc(C4CC4)nn3)CN2C(=O)C2CCCCC2)cc1,.,-1,.,3731,0,-1
SMILES,VHR inh abs,BoNT-F LC inh,SARS 3CLpro inh,Bead autofluor,BoNT-A LC inh2,Anthrax LF prot
Cn1ncc2c(=O)[nH]nnc21,.,4,.,3661,0,1
CC(C)n1nc(C(=O)OCC(=O)c2c[nH]c3ccccc23)c2ccccc2c1=O,0,3,6,15302,5,-7
Cc1nc2cc(-c3ccccc3)nn2c(C)c1CCC(=O)N1CCC2(CC1)OCCO2,-8,-1,6,16588*,-1,-2
CCOC(=O)C1=C(C)NC(=O)NC1c1ccco1 (stereo not given),2,2,-4,23226*,-1,0
C[C@@H]1CN([C@@H](C)CO)C(=O)c2cc(C#Cc3ccccc3)cnc2O[C@@H]1CN(C)Cc1ccccn1,.,0,.,3760,0,-4
O=C(Nc1ccc2c(c1)CCC2)c1cnccn1,21,1,5,20322*,2,-2
CN(C(=O)c1ccccc1NC(=O)C(F)(F)F)c1ccccc1,25,10,-5,19216*,10,-6
CSc1nnc(C)c(=O)n1COC(=O)c1ccc(S(=O)(=O)N2CCCC2)cc1,10,-1,1,2580,-1,0
CC(=O)N/C(=N\c1nc(C)cc(C)n1)Nc1ccc2ccccc2c1,54*,10,-3,3765,4,3
CC(=NNC(=S)N1CC2CCC(CC2)C1)c1cnccn1,.,59*,.,3454,40*,54*
CCN(CC)S(=O)(=O)c1cc(C(=O)Oc2cccc(-c3cnc4ccccc4n3)c2)ccc1OC,-5,-3,-3,2256,0,-2
CCOC(=O)c1c(C)c(C(=O)NCCCOC)c(C)n1C,4,0,-3,20527*,?,-2
O=C(CCCCCN1C(=O)c2ccccc2C1=O)Nc1ccc(S(=O)(=O)N2CCCCC2)cc1,18,2,6,21502*,?,-1
Cc1nc(N2CCC(C)CC2)c2c(C)c(C(=O)Nc3ccc(C(F)(F)F)cc3)sc2n1,-3,-3,-4,2020,1,-1
COc1ccc2c(c1)c(=O)oc1c(C)c(OCc3ccc(C(=O)O)cc3)ccc12,52*,13,-1,3511,0,5
CCOc1ccc(N2CC(C(=O)NCCc3ccc(S(N)(=O)=O)cc3)CC2=O)cc1 (stereo not given),26,4,-2,3886,0,10
CC(Cl)C(=O)NNC(=O)CNS(=O)(=O)c1ccccc1 (stereo not given),8,-15,0,4697,-2,-6
Cc1ccc(-c2nnn(CC(=O)N(c3ccccc3F)C(CC(C)C)C(=O)NCC3CCCO3)n2)cc1 (stereo not given),33,-3,0,16688*,-1,-4
CC(C)(C)NC(=O)C1CCN(C(=O)c2ccc(Br)cc2)CC1,-2,7,-2,19805*,?,3
CC(C)Sc1ncnc2c1oc1ccccc12,8,0,-8,23211*,0,-1
Cc1cc(Cl)c(S(=O)(=O)N2CCCC2)cc1OCC(=O)NC1CCCCC1,37,0,5,20066*,?,0
CC(=O)Nc1ccc(S(=O)(=O)Nc2cccc(-c3nc4ccccc4o3)c2)cc1,20,-6,6,6567,2,0
COc1cc2[nH]c(=S)n(N(C(C)=O)C(C)=O)c(=O)c2cc1OC,-37,1,-5,22631*,2,0
O=c1c2ccccc2ncn1-c1ccc([N+](=O)[O-])cc1Cl,-8,?,2,4506,-2,-3
CC(C)c1ccc(C2CC(=O)N3CN(Cc4ccco4)CSC3=C2C#N)cc1 (stereo not given),-12,?,5,?,?,?
COc1ccccc1C1(O)CCN(CC(=O)Nc2nc(-c3ccccc3)cs2)CC1,24,2,2,3931,0,-4
Cn1c(=O)[nH]c(=O)c2c1nc(CN1CCN(c3cccc(Cl)c3)CC1)n2CCN1CCOCC1,13,8,5,20987*,?,3
O=C(CCCN1C(=O)CCC1=O)Nc1ccc(Br)cc1F,35,0,3,23503*,0,0

# Screens: PubChem BioAssay, several laboratories
